As a reminder, the inhibition is the drop in the measured response relative to a control, in per cent.

Structures are written as SMILES. The campaign covered roughly 290,000 compounds. About 27,000 (9.3%) were called active. Shown is part of a subset that was picked to be rich in actives. Unmarked numbers belong to inactive results. Rule as the data show it: active = inhibition mostly above about 28% (no sharp cut-off); inactive = mostly below about 43%.

The test can be described thus: A qHTS for Small Molecule Inhibitors of Shiga Toxin. Also: 0% is about no effect. As to conditions: Vero cells, Shiga toxin protein synthesis inhibition reporter; at 38.7 µM, stronger effect = higher value. A general note: qHTS replaces the single test concentration by a dilution series.
Turning to `COC(=O)c1ccc(/C=N/NC(=O)C(=O)N2CCCCCC2)cc1`, the inhibition is -5.76%.
The same measure for `Cc1cccc(NC(=O)c2sc3nc(N4CCOCC4)c4c(c3c2N)CCCC4)c1`: 30.8%; for `Cc1ccc(C(CNC(=O)Nc2cccc(C)c2)N2CCN(C)CC2)cc1` (centres undefined): 1.35%.
Turning to `O=C(Nc1cccc(F)c1)NC1CCCc2ccccc21` (centres undefined), the inhibition is -2.03%.
The same measure for `COCCCNC(=O)C1CC(=O)N(CCc2ccc(F)cc2)C1` (centres undefined): -8.38%; for `NS(=O)(=O)c1cccc(NC(=O)COC(=O)/C=C/c2ccco2)c1`: 26.6%; for `Cc1ccccc1CN1CCC(C(=O)Nc2ccc(Oc3cccnc3)cc2)CC1`: -3.91%.
The same measure for `COc1ccc(Nc2ccc([N+](=O)[O-])cn2)cn1`: 25.8%.
As for `Cc1cc(NC(=O)c2ccc(F)cc2)ccc1NC(=O)c1ccco1`, the inhibition was 39.7%.
The same measure for `Cc1nnc(SCc2cccc(Cl)c2)n(N)c1=O`: -4.93%; for `Cc1c(Cl)cnc(NC(=O)COC(=O)c2ccc(S(=O)(=O)NCc3ccco3)cc2)c1Cl`: -13.9%; for `COc1ccc(C2CC(c3cccs3)=NN2C(=O)CSc2nnc(N)s2)cc1OC` (centres undefined): -6.81%.
Consider `COc1ccc(-c2cc(C(=O)N(C)Cc3ccccc3)c3ccccc3n2)cc1`, for which the inhibition was -2.41%.
Consider `OCCN1CCN(C(=S)c2ccc(-c3ccccc3)cc2)CC1`, for which the inhibition is 0.879%.
The same measure for `COc1cccc(C(=O)N2CCC(n3nccc3NC(=O)C3CCOC3)CC2)c1` (centres undefined): -9.25%; for `C(=N/N1CCN(c2ccccc2)CC1)/c1cccs1`: 94.4% (active).
The result for `Cc1ccc(SCC(=O)NNC(=O)c2ccc(S(C)(=O)=O)cc2)cc1` reads -6.84%; that for `Cc1cc(NC(=O)CCC(=O)N(Cc2ccccc2)C(C(=O)NC2CCCC2)c2ccc(C)o2)no1` (centres undefined), 11.3%.
`COc1ccc(NC(=O)C2COc3ccccc3O2)cc1` (centres undefined): the inhibition is 70.7% (active).
The same measure for `N#CCC(=O)NC1CCC(CC2CCC(NC(=O)CC#N)CC2)CC1` (centres undefined): -8.84%; for `COc1ccc(Cc2nc3ccc(C(=O)N4CCC(N(C)C)C4)cc3o2)cc1` (centres undefined): 5%.
The same measure for `CN(C)C(=O)c1ccc(NC(=O)c2ccccc2-c2ccccc2)cc1`: -11.5%.
For the compound `COc1ccc(/C=C2\SC(=S)N(CCC(=O)Nc3cccc(C(=O)O)c3)C2=O)cc1OC`, the inhibition was 2.9%.
Regarding `O=C(CSc1n[nH]c(-c2cccnc2)n1)Nc1ccc(Cl)cc1`, the inhibition was -4.36%.
The result for `CC(=O)Nc1ccc(NC(=O)CN2C(=O)COc3ccc(S(=O)(=O)N4CCCCC4)cc32)cc1` reads -6%; that for `CC(C)CC(O)C1CCN(C(=O)CCc2nnc(-c3ccc4c(c3)OCO4)o2)CC1` (centres undefined), -6.93%; that for `CC(N=Cc1nc(-c2ccccc2)oc1O)c1ccccc1` (centres undefined), 54.4% (active).
The same measure for `CCN(CC)CCN1C(=O)C(=O)/C(=C(/O)c2ccccc2)C1c1ccccc1F` (centres undefined): 19.4%.
The result for `CCN(CC)c1ccc(/C=N/NC(=O)CNC(=O)c2cccnc2)cc1` reads -12.8%.
As for `O=C(Cn1ccc2cc(S(=O)(=O)N3CCCC3)ccc21)NCc1ccccc1`, the inhibition is -6.39%.
The same measure for `CCC(=O)Nc1ccc2nn(-c3ccc(F)cc3)nc2c1`: 74.1% (active); for `CN(C(=O)CSc1nnc(-c2c[nH]c3ccccc23)o1)C1CCS(=O)(=O)C1` (centres undefined): -1.73%; for `O=C(Nc1ccc2c(c1)OCCO2)c1ccoc1`: 65.2% (active).
As to `COc1ccc([N+](=O)[O-])cc1NC(=O)CCc1ccccc1`, the inhibition was 17%.
With `O=C(CCc1ccccc1)Nc1ncc([N+](=O)[O-])s1`, the inhibition is 85.8% (active).
The same measure for `c1ccc(-n2ncc3c2ncn2c(C4CCCCC4)nnc32)cc1`: 11.5%.
For the compound `NC(=O)c1cc2ccccc2o/c1=N/NC(=O)c1cccc(F)c1`, the inhibition is 13.8%.
The same measure for `COC(=O)c1cccc([N+](=O)[O-])c1CS(=O)(=O)c1ccc(C)cc1`: -10.2%; for `Cc1cccc(N=Nc2c(O)[nH]c3ccc(F)cc23)c1`: 143% (active).
The result for `CCOC(=O)C1C(c2ccc(O)cc2)NC(=O)NC1(O)C(F)(F)F` (centres undefined) reads -6.9%.
The same measure for `Cc1nc(N2CCN(c3ccccn3)CC2)c2c(C)c(C(=O)Nc3ccc(F)cc3)sc2n1`: -7.13%; for `Cc1ccc(-c2noc(-c3ccccc3C(=O)NCC3CCCO3)n2)cc1` (centres undefined): 48.4% (active).
On to `Nc1nonc1C(=O)NCCc1ccccc1`, for which the inhibition is 66.7% (active).
`CC(C)C(=O)Nc1c(O)c2ccccc2[nH]c1=O`: the inhibition was 23.1%.
The result for `O=C(Nc1ccc2c(c1)OCCO2)c1ccc(Cl)c(S(=O)(=O)N2CCCCC2)c1` reads 147% (active).
As for `O=C(CN1C(=O)c2cccnc2Oc2ccc(Cl)cc21)NCCc1ccccc1`, the inhibition was 3.75%.
The result for `Cc1ccc(S(=O)(=O)NCC(=O)N2CCOCCOCCOCCOCC2)cc1` reads -2.1%.
The result for `Cc1noc(C)c1/C=N/Nc1ccc2ccccc2n1` reads 64.2% (active).
The same measure for `O=C(/C=C/c1ccc2c(c1)OCO2)NCc1cn2cc(Cl)ccc2n1`: 21.3%; for `COc1ccc(N(Cc2ccc(N(C)C)cc2)C(=O)c2ccc(S(C)(=O)=O)cc2)cc1`: -10.5%.
As for `CCCc1cc(C(=O)N2CCCC(CO)(CCCc3ccccc3)C2)n(C)n1` (centres undefined), the inhibition was -8.83%.
The result for `Cc1ccc(CSc2nc(-c3ccccc3)c(C#N)c(=O)[nH]2)cc1` reads 22.6%; that for `COC(CNC(=O)c1ccc2c(c1)ncn2-c1cc(C)cc(C)c1)OC`, 4.27%.
The same measure for `Cc1cccc(N2Cc3ccccc3C2=NC(=O)c2ccc(Cl)nc2)c1`: 0% (active); for `Cc1ccc(NC(=O)CCC(=O)c2ccc(Br)cc2)cc1`: -4.63%.
Regarding `COc1ccc(C(CNC(=O)COc2ccc([N+](=O)[O-])cc2)N2CCCCC2)cc1` (centres undefined), the inhibition is -4.67%.
The result for `CC(C)CNC(=S)NNC(=O)c1nn(C)cc1Cl` reads 4.35%.
With `Cc1ccccc1Nc1nc(N)nc(CSc2ccccc2)n1`, the inhibition is 87.7% (active).
The result for `CCc1ccc(/C=N/NC(=O)c2nnn(-c3nonc3N)c2CN2CCc3ccccc32)cc1` reads -4.83%.
The result for `O=C(CSc1nc2ccccc2o1)N1CCN(c2ccccc2)CC1` reads -6.06%; that for `COc1ccc(-c2csc(NC(=O)COC(=O)c3ccc(Br)o3)n2)cc1`, 92.3% (active).
Regarding `CC(C)(C)C(=O)CSc1nc2ccccc2o1`, the inhibition was 113% (active).
The same measure for `CCOC(=O)CSc1nnc(NC(=O)C2CC(=O)N(c3ccc(F)cc3)C2)s1` (centres undefined): -11.5%; for `O=C(O)c1ccccc1NC(=O)c1ccccc1-c1ccccc1C(=O)O`: -1.49%.

(Values after PubChem BioAssay AID2315 (National Center for Advancing Translational Sciences (NCATS), 2010).)
